# Laboratory results reported in the supplement of paper PMC8975748.
# Structures can show the parent of a compound that is named as a salt. ± gives the standard deviation of the averaged measurements.
# What was measured:
# [1] = system: Saccharomyces cerevisiae BY4741 SeMeCo community; assay: mean cell size (pixel area) (pixels); higher = larger cells; conditions: 10 µM; 24 h; SM minimal medium
# How it was run: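 A Saccharomyces cerevisiae BY4741 community carrying four plasmids, each with a fluorescent marker and each complementing one auxotrophy, was exposed for 24 h to drug at a final 10 µM in SM medium in acoustically predosed 384-well plates. The overnight preculture (OD600 = 1.0) was diluted to OD600 = 0.3 before 70 µl was added per well. Cells were then fixed with paraformaldehyde, imaged by automated confocal microscopy and analysed in Harmony to derive mean cell pixel area per well, averaged over 3 replicates. Same SeMeCo high-content imaging drug screen: Selleck FDA-approved drugs at 10 µM, 24 h in SM medium, 384-well plates, 3 replicates.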
# [2] = system: Saccharomyces cerevisiae BY4741 SeMeCo community; assay: z-score of prototroph abundance vs DMSO median; higher = larger share of this subpopulation than in DMSO controls; conditions: 10 µM; 24 h; SM minimal medium; subpopulation (auxotrophy): Prototroph
# How it was run: (§1)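 Cells of a Saccharomyces cerevisiae BY4741 community, carrying four plasmids that each restored one auxotrophy and encoded a distinct fluorescent protein, were pre-grown overnight to OD600 1.0 and diluted to 0.3. A 70 µl volume was added to 384-well plates acoustically predosed with library drugs (10 µM final) and grown 24 h in minimal SM medium. After paraformaldehyde fixation, automated confocal microscopy was used, with single-auxotroph fluorescent strains for thresholds and autofluorescence correction. The abundance of each subpopulation was scored as a z-score against the vehicle-well median.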
# [3] = system: Saccharomyces cerevisiae BY4741 SeMeCo community; assay: z-score of subpopulation abundance vs DMSO median, subpopulation auxotrophic for M; higher = larger share of this subpopulation than in DMSO controls; conditions: 10 µM; 24 h; SM minimal medium; subpopulation (auxotrophy): M
# How it was run: as §1
# [4] = system: Saccharomyces cerevisiae BY4741 SeMeCo community; assay: z-score of subpopulation abundance vs DMSO median, subpopulation auxotrophic for L; higher = larger share of this subpopulation than in DMSO controls; conditions: 10 µM; 24 h; SM minimal medium; subpopulation (auxotrophy): L
# How it was run: as §1
# [5] = system: Saccharomyces cerevisiae BY4741 SeMeCo community; assay: z-score of subpopulation abundance vs DMSO median, subpopulation auxotrophic for U; higher = larger share of this subpopulation than in DMSO controls; conditions: 10 µM; 24 h; SM minimal medium; subpopulation (auxotrophy): U
# How it was run: as §1
# [6] = system: Saccharomyces cerevisiae BY4741 SeMeCo community; assay: z-score of subpopulation abundance vs DMSO median, subpopulation auxotrophic for H; higher = larger share of this subpopulation than in DMSO controls; conditions: 10 µM; 24 h; SM minimal medium; subpopulation (auxotrophy): H
# How it was run: as §1
# [7] = system: Saccharomyces cerevisiae BY4741 SeMeCo community; assay: z-score of subpopulation abundance vs DMSO median, subpopulation auxotrophic for HM; higher = larger share of this subpopulation than in DMSO controls; conditions: 10 µM; 24 h; SM minimal medium; subpopulation (auxotrophy): HM
# How it was run: as §1
# [8] = system: Saccharomyces cerevisiae BY4741 SeMeCo community; assay: z-score of subpopulation abundance vs DMSO median, subpopulation auxotrophic for HU; higher = larger share of this subpopulation than in DMSO controls; conditions: 10 µM; 24 h; SM minimal medium; subpopulation (auxotrophy): HU
# How it was run: as §1
# [9] = system: Saccharomyces cerevisiae BY4741 SeMeCo community; assay: z-score of subpopulation abundance vs DMSO median, subpopulation auxotrophic for UM; higher = larger share of this subpopulation than in DMSO controls; conditions: 10 µM; 24 h; SM minimal medium; subpopulation (auxotrophy): UM
# How it was run: as §1
# [10] = system: Saccharomyces cerevisiae BY4741 SeMeCo community; assay: z-score of subpopulation abundance vs DMSO median, subpopulation auxotrophic for HL; higher = larger share of this subpopulation than in DMSO controls; conditions: 10 µM; 24 h; SM minimal medium; subpopulation (auxotrophy): HL
# How it was run: as §1
# [11] = system: Saccharomyces cerevisiae BY4741 SeMeCo community; assay: z-score of subpopulation abundance vs DMSO median, subpopulation auxotrophic for HLU; higher = larger share of this subpopulation than in DMSO controls; conditions: 10 µM; 24 h; SM minimal medium; subpopulation (auxotrophy): HLU
# How it was run: as §1
# [12] = system: Saccharomyces cerevisiae BY4741 SeMeCo community; assay: z-score of subpopulation abundance vs DMSO median, subpopulation auxotrophic for HUM; higher = larger share of this subpopulation than in DMSO controls; conditions: 10 µM; 24 h; SM minimal medium; subpopulation (auxotrophy): HUM
# How it was run: as §1
# [13] = system: Saccharomyces cerevisiae BY4741 SeMeCo community; assay: z-score of subpopulation abundance vs DMSO median, subpopulation auxotrophic for HLUM; higher = larger share of this subpopulation than in DMSO controls; conditions: 10 µM; 24 h; SM minimal medium; subpopulation (auxotrophy): HLUM
# How it was run: as §1
# [14] = system: Saccharomyces cerevisiae BY4741 SeMeCo community; assay: z-score of subpopulation abundance vs DMSO median, subpopulation auxotrophic for LU; higher = larger share of this subpopulation than in DMSO controls; conditions: 10 µM; 24 h; SM minimal medium; subpopulation (auxotrophy): LU
# How it was run: as §1
# [15] = system: Saccharomyces cerevisiae BY4741 SeMeCo community; assay: z-score of subpopulation abundance vs DMSO median, subpopulation auxotrophic for LM; higher = larger share of this subpopulation than in DMSO controls; conditions: 10 µM; 24 h; SM minimal medium; subpopulation (auxotrophy): LM
# How it was run: as §1
# [16] = system: Saccharomyces cerevisiae BY4741 SeMeCo community; assay: z-score of subpopulation abundance vs DMSO median, subpopulation auxotrophic for HLM; higher = larger share of this subpopulation than in DMSO controls; conditions: 10 µM; 24 h; SM minimal medium; subpopulation (auxotrophy): HLM
# How it was run: as §1
# [17] = system: Saccharomyces cerevisiae BY4741 SeMeCo community; assay: z-score of subpopulation abundance vs DMSO median, subpopulation auxotrophic for LUM; higher = larger share of this subpopulation than in DMSO controls; conditions: 10 µM; 24 h; SM minimal medium; subpopulation (auxotrophy): LUM
# How it was run: as §1
Structure (SMILES),mean cell size [1],z-score of prototroph abundance [2],z-score of subpopulation abundance [3],z-score of subpopulation abundance [4],z-score of subpopulation abundance [5],z-score of subpopulation abundance [6],z-score of subpopulation abundance [7],z-score of subpopulation abundance [8],z-score of subpopulation abundance [9],z-score of subpopulation abundance [10],z-score of subpopulation abundance [11],z-score of subpopulation abundance [12],z-score of subpopulation abundance [13],z-score of subpopulation abundance [14],z-score of subpopulation abundance [15],z-score of subpopulation abundance [16],z-score of subpopulation abundance [17]
CO/N=C(\C(=O)N[C@@H]1C(=O)N2C(C(=O)O)=C(CSc3nnnn3C)CS[C@H]12)c1csc(N)n1 [Cefmenoxime hydrochloride],12.5 ± 0.38,-0.33,0.36,-0.06,-0.34,0.02,0.28,-0.46,0.4,-0.51,-0.51,-0.02,-0.52,,,,
COc1cc2c(cc1OC)-c1cc3ccc(OC)c(OC)c3c[n+]1CC2 [Palmatine],12.41 ± 0.069,-0.25,,2.2,-0.98,-0.08,1.01,-1.11,-0.01,1.04,1.86,0.8,1.87,-0.2,1.94,0.37,1.08
O=c1cc(-c2ccc(O)c(O)c2)oc2cc(O)cc(O)c12 [Luteolin],12.5 ± 0.16,-0.73,-0.18,,0.21,0.27,-0.39,1.42,-0.52,,0.05,-0.43,-0.27,,,-0.56,0.16
OC(CCCN1CCCCC1)(c1ccccc1)c1ccccc1 [Diphenidol HCl],12.4 ± 0.41,-0.42,,-0.41,0.63,-0.38,0.03,0.48,1.63,-0.42,-0.05,0.78,-0.39,0.23,-0.56,-0.07,-0.35
CN1C[C@@H]2C[C@H]1CN2c1cc2c(cc1F)c(=O)c(C(=O)O)cn2C1CC1 [Danofloxacin Mesylate],12.1 ± 0.25,0.27,,-0.69,0.06,0.54,-0.46,-0.09,,-0.06,0.21,-0.05,-0.14,-0.89,-0.68,-0.5,-0.46
Cc1ccc(Cl)c(Nc2ccccc2C(=O)O)c1Cl [Meclofenamate Sodium],12.7 ± 0.19,1.11,,-0.25,-0.1,-0.35,-0.47,-0.21,-0.07,-0.49,-0.7,-0.63,-0.31,-0.57,-0.57,-0.85,-0.74
Cc1nc(Nc2ccc(F)cc2)nc(N2CCc3ccccc3C2C)c1C (stereo not given) [Revaprazan Hydrochloride],11.4 ± 0.18,-0.48,-0.84,,0.73,1,-0.33,0.79,1.11,0.35,-0.07,0.45,0.14,,,,0.27
CC[C@H](C)C[C@H](C)CCCCCCCCC(=O)N[C@H]1C[C@@H](O)[C@@H](NCCN)NC(=O)[C@@H]2[C@@H](O)CCN2C(=O)[C@H]([C@H](O)CCN)NC(=O)[C@H]([C@H](O)[C@@H](O)c2ccc(O)cc2)NC(=O)[C@@H]2C[C@@H](O)CN2C(=O)[C@H]([C@@H](C)O)NC1=O [Caspofungin Acetate],,,-8.37,5.93,,,-0.2,8.05,-2.51,51.3,13.9,10.8,,,1.23,,5.81
CC(C(=O)O)c1ccc(C(=O)c2cccs2)cc1 (stereo not given) [Suprofen],12.4 ± 0.17,0.24,,0.48,-0.1,-0.25,-0.73,-0.02,-0.8,-0.36,0.03,-1.16,-0.2,-0.41,0.42,-0.28,-0.07
COC(=O)Nc1nc2cc([S+]([O-])c3ccccc3)ccc2[nH]1 (stereo not given) [Oxfendazole],12.59 ± 0.1,0.13,0.39,,1.29,0.08,-0.28,0.76,0.53,0,-0.7,0.73,,,-1.48,-0.75,-0.67
Clc1ccc(C(Cn2ccnc2)OCc2c(Cl)cccc2Cl)c(Cl)c1 (stereo not given) [Isoconazole nitrate],,,-0.17,,2.14,21,3.75,11.7,5.43,3.07,2.86,4.65,9.4,,-1.59,13.3,-0.77
COCCCN1CCC(NC(=O)c2cc(Cl)c(N)c3c2OCC3)CC1 [Prucalopride Succinate],12.5 ± 0.32,-1.55,0.77,-0.33,0.93,-0.29,0.63,1.07,1.44,0.16,1.78,1.42,2.43,,,,0.31
CCOC(=O)OC(C)OC1=C(C(=O)Nc2ccccn2)N(C)S(=O)(=O)c2ccccc21 (stereo not given) [Ampiroxicam],12.3 ± 0.37,0.81,0,,-0.79,,,,0.08,-0.64,-0.83,-0.48,-0.78,,0.15,,-0.42
O=C(O[C@H]1CN2CCC1CC2)N1CCc2ccccc2[C@@H]1c1ccccc1 [Solifenacin succinate],12.1 ± 0.28,-0.49,0.77,-0.16,0.4,-0.91,,,,0.67,0.46,0.3,0.94,,0.27,,0.68
Cc1cc(O)cc(C)c1Cl [Chloroxylenol],12.7 ± 0.17,-1.56,0.89,0.85,0.84,0.68,0.32,,1.27,0.81,0.24,0.68,,,0.41,,0.54
